# Casp1 inh: allosteric or competitive inhibitors of human caspase-1; Caspase-1 enzyme, Ac-WEHD-AFC fluorogenic rate; AID 900; Potency, µM (series often up to 57.5 µM), most hits filed as inhibitors; P29466; 75,000 compounds, 0.03% hits
# Caspase-7 inhib: caspase-7 (human) inhibition, allosteric or competitive; P55210; recombinant caspase-7, Ac-DEVD-AFC fluorescence rate; Potency, µM (doses to about 57.5 µM), hits mostly inhibitors; 75,000 compounds, 0.02% hits; active = well fitted inhibition curve with a large enough effect in the main read-out, with a control signal flat, not every such curve was filed as active; inconclusive = small, poorly fitted or top-dose-only effect, or a change in a side signal
# ALOX15 inhib: 15-hLO (ALOX15) enzyme inhibition | P16050 | purified 15hLO-1, xylenol orange hydroperoxide absorbance | Potency, µM (top dose mostly 57.1 µM), actives largely listed as inhibitors | 74,000 compounds, 1.4% hits | AID 887; note: nearly all actives have a fitted effect of over 55% in size
#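 Quantitative HTS in 25 mM Hepes pH 7.5 containing 0.01% Triton X-100: human 15hLO-1 at 40 nM, arachidonic acid at 50 uM, 6 min turnover. Product quantified via ferrous oxidation/xylenol orange, 573:405 nm absorbance ratio.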
# ERK AVP block: vasopressin-driven ERK pathway inhibition. HEK293-V1b, vasopressin-stimulated pERK AlphaScreen. Potency, µM (top dose mostly 57.5 µM), most hits filed as inhibitors. AID 995. 72,000 compounds, 0.99% hits; note: nearly all actives have a fitted effect of over 55% in size
#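 V1b-HEK293 cells; cpd 30 min 37C; 25 nM vasopressin 5 min; lyse 10 min; AlphaScreen beads 5 hr RT. Normalized to DMSO basal and 25 nM vasopressin; AC50 by Hill fit.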
# Tau filament bind: binders of human tau filaments. recombinant tau filaments, thioflavin S fluorescence, 15 h; filaments grown with octadecylsulfate alongside compound. Potency, µM (series often up to 57.1 µM). 71,000 compounds, 2% hits. P10636;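 note: actives lower thioflavin S fluorescence by blocking filaments or displacing dye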
#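 Thioflavine S fluorescence (ex 450, em 510 nm) reports filaments formed from 1 uM human tau plus 30 uM ODS over 15 h at 37 C (10 mM HEPES pH 7.4, 100 mM NaCl, 5 mM DTT); compounds displacing dye or blocking filaments lower signal.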
# Hits are given with their value; . = inactive; ? = inconclusive; / = no result given; ! = not active in a repeat; [ ] = remark or other dose. Most compounds without a hit are left out; they make up all but 3.9% or so of the library. Unless noted, calls come from the whole dose curve; as a rule, active = well fitted curve in the direction sought with a large enough effect; inconclusive = small, poorly fitted or top-dose-only effect, or another doubt; inactive = no such curve, though single readings can be large; an effect the other way counts as inactive or inconclusive.
SMILES,Casp1 inh,Caspase-7 inhib,ALOX15 inhib,ERK AVP block,Tau filament bind
CN(C)CCCN1c2ccccc2Sc2ccc(Cl)cc21,.,.,.,?,5µM
Nc1nc(SCCc2ccccc2)c2[nH]cnc2n1,.[11.5 µM],.[11.5 µM],.[11.4 µM],.[11.5 µM],.[11.4 µM]
CC(C)[C@@H](CC(=O)N[C@@H]1CCNC[C@H]1C(=O)N[C@H](CC(=O)N[C@@H](CCC(=O)O)CC(=O)O)Cc1ccccc1)NC(=O)C[C@H](Cc1c[nH]c2ccccc12)NC(=O)[C@@H]1CCCC[C@H]1N,/,/,/,/,.
CCOC(=O)c1ccc(-n2c(N)c(C(=O)NCc3ccco3)sc2=S)cc1,.,.,?,20µM,.
Cc1nc2ccccc2c2oc(C(=O)N3CCc4ccccc4C3)cc12,.,.,20µM,7.9µM,.
Cc1cccc(N2CSC3=C(C#N)C(c4ccc(C)o4)CC(=O)N3C2)c1 (configuration not stated),?,?,1.6µM,.,.
O=C(O)CCC(=O)c1ccc[nH]1,.[11.5 µM],.[11.5 µM],.[11.4 µM],.[11.5 µM],.[11.4 µM]
COc1ccc2ccccc2c1C1CC(=O)N2CN(Cc3ccco3)CSC2=C1C#N (configuration not stated),.,.,?,.,7.9µM
C[C@@H](/C=C\c1cccc(Oc2ccc(F)cc2)c1)N(O)C(N)=O,.,.,10µM,?,?
CCC(C)(C)OC,.,.,.,.,.
COc1cccc(-c2cncnc2NCc2cccs2)c1,.,.,?,10µM,.
CC1=C(C#N)c2nc(N)c(C#N)c(C)c2/C1=C\c1ccccc1,.,.,40µM,?,.
Cc1nc(NCc2ccccc2)c2nc(-c3ccccc3)n(CCCN3CCOCC3)c2n1,.,.,?,?,.
COc1ccc(NC2c3ccccc3C(=O)N2Cc2ccco2)cc1OC (configuration not stated),.,.,.,.,.
Cc1[nH]c2ccccc2c1SCCNC(=O)c1ccc(Br)o1,.,.,.,.,.
COc1ccc(NCc2c(O)ccc3ccccc23)cc1,.[11.5 µM],.[11.5 µM],.[11.4 µM],.[11.5 µM],.[11.4 µM]
O=Nc1c(-c2c(O)[nH]c3ccccc23)[nH]c2ccccc12,.,.,?,10µM,0.398µM
CSCSC1=C(C#N)C(c2ccc(Cl)cc2)C(C(C)=O)=C(C)N1 (configuration not stated),.,.,?,.,.
CCS(=O)(=O)NCc1ccc2[nH]c3c(c2c1)CCCC3,/,?,0.4µM,.,.
COc1cccc(-c2nc(N3CCN(C)CC3)c3ccccc3n2)c1,.,.,.,?,.
CCCCNc1cc(NC(C)=O)cc2cc(OC)c(OC)cc12,.,.,.,?,25µM
CCOc1ccc(CCNc2cc(C)nc3ncnn23)cc1OCC,.,.,.,25µM,.
COc1cc(CNc2ccc(C)c(C)c2)cc(OC)c1OC,.,.,10µM,40µM,?
Nc1c(NCCN2CCOCC2)c2ccccc2oc1=O,.,.,1.6µM,.,.
CCc1c(C#N)c(N)nc(SCC(=O)OCc2ccccc2)c1C#N,.,.,.[11.4 µM],32µM,.[11.4 µM]
SMILES,Casp1 inh,Caspase-7 inhib,ALOX15 inhib,ERK AVP block,Tau filament bind
CCC1=C(OC(=O)N(CC)CC)N2C(=O)OC(=NCCOC)[C@]2(C)[C@H]2C1=CC[C@H]1C(=O)N(CC(=O)OC)C(=O)[C@H]12,.,.,/,.,/
O=C(CSc1nc2ccccc2[nH]1)Nc1ccc2c(c1)OCCO2,.,.,.,32µM,.
O=C(O)C(O)C(O)C(O)C(O)C(=O)O (configuration not stated),.,.,.,.,/
Cc1cc(C)n(-c2nc(Nc3ccccc3)nc(-n3nc(C)cc3C)n2)n1,.,.,.,.,.
NC(N)=NC(N)=Nc1ccc(S(N)(=O)=O)cc1,.[11.5 µM],.[11.5 µM],.[11.4 µM],.[11.5 µM],.[11.4 µM]
C/C=C\C1=C(CO)C(=O)[C@@H]2OC2C1=O (some centres not stated),.[11.5 µM],.[11.5 µM],?,.[11.5 µM],/
CCCC(=O)N(c1ccc2oc(=O)sc2c1)S(=O)(=O)c1cccs1,.,.,16µM,.,.
OCC1O[C@H](OC2C(CO)O[C@@](O)(CO)C2O)C(O)C(O)C1O (some centres not stated),.,.,.,.,/
N#Cc1c(-c2ccco2)cc(-c2ccccn2)nc1N,.,.,.,.,.
CCc1nc2sc3ccccc3c(=O)c2c(=O)n1Cc1ccco1,.,.,.,.,16µM
CC(C)=CCC/C(C)=C\COc1c2ccoc2cc2oc(=O)ccc12,.,.,.,.,/
O=C(Nc1ccc(S(=O)(=O)N2CCCC2)cc1)c1ccc(CN2CCOCC2)cc1,.,.,?,10µM,.
COc1ncc2nc(-c3ccc(F)cc3)c(=O)n(C[C@H]3CCCO3)c2n1,.,.,.,.,.
O=C(C1CCN(S(=O)(=O)c2cccc3cccnc23)CC1)N1CCN(c2ccccn2)CC1,.,.,.,.,.
O=C(COC(=O)c1cccc(NC(=O)c2ccco2)c1)c1ccc(Br)cc1,.,.,.[11.4 µM],16µM,.[11.4 µM]
c1ccc2c(c1)Cc1cc3cc4c(cc3nc1-2)OCO4,.,.,/,25µM,.
COc1ccc(-n2c(=O)c(CCc3ccccc3)nc3cncnc32)cc1,.,.,.,.,.
O=NC1=C(c2c(O)[nH]c3ccccc23)CCCC1,.,.,.,.,.
O=C1c2c(O)ccc(O)c2C(=O)c2c(NCCNCCO)ccc(NCCNCCO)c21,.,.,.,13µM!,4µM
O=C(Nc1nc2ccccc2s1)C1CCCN1S(=O)(=O)c1ccc(Cl)cc1 (configuration not stated),.,.,?,20µM,.
N#C/C(=C1\CCCN1)c1ccc2ccccc2n1,?,.,.,15.8µM,.
Brc1ccc2c(c1)c1nc3ccccc3nc1n2CCN1CCOCC1,.,.,32µM,32µM,16µM
Cc1nc2ccccc2c2oc(C(=O)N3CCN(C(=O)c4ccco4)CC3)cc12,.,.,.,.,.
COc1cccc(-c2cc(NCc3cccs3)ncn2)c1,.,.,.,25.1µM,.
CO/N=C1\CN(c2nc3c(cc2F)c(=O)c(C(=O)O)cn3C2CC2)CC1CN (configuration not stated),.,.,.,.,/
Clc1ccc(OCc2nnc(SCc3nc4ccccc4[nH]3)n2Cc2ccco2)cc1,.,.,.,20µM,.
CCS(=O)(=O)Nc1c(C(=O)O)[nH]c2ccccc12,.,.,.,.,20µM
O=C(c1csnn1)N1CCC2(CC1)CCN(C(c1ccccc1)c1ccccc1)CC2,.,.,.,.,.

# Assay outcomes deposited in PubChem BioAssay by National Center for Advancing Translational Sciences (NCATS).
